Among all 300,000 compounds or so, about 3,200 (1.1%) were called active. The entries come from a sample that favours actives as a whole. Values without a mark were called inactive. Rule as the data show it: active = inhibition above about 75%; inconclusive = no clear call, values can overlap the other calls; inactive = below that; tested in HMLE shEcad cells.
test: growth suppression of cancer stem-like cells – cell-based, luminescence, primary screen (AID 2717); conditions: cancer stem cell-like cells viability, at 7.5 µM, active compounds read high

Compared with `O=C(COC(=O)c1ccc(F)cc1)NCC1COc2ccccc2O1` (stereo not given), `Cn1cccc1C(=O)OCC(=O)NCCc1ccccc1` is higher in inhibition: -14.2% for the first, 6.32% for the second.

First: CCCc1cc(=O)[nH]c(SCC(=O)OCc2ccccc2)n1
Second: CCCc1cc(=O)[nH]c(SCC(=O)c2cc(C)n(CCC)c2C)n1
The inhibition of the first is higher: 4.11% for the first, -3.32% for the second.

Compared with `O=C(CCc1nc(-c2ccccc2)no1)Nc1cccc(C(=O)NC2CC2)c1`, `Cc1c(C(=O)N2CCCc3ccccc32)sc2nc(-c3ccccc3)cn12` is higher in inhibition: 1.1% for the first, 36.7% for the second.

First: CCN(C(=O)COC(=O)c1ccccc1O)c1cccc2ccccc12
Second: COc1ccc(-c2c(C#Cc3ccccc3)c3ccccc3n2C)cc1
The inhibition of the first is lower: -18.3% for the first, 3.8% for the second.

First: CCc1cc(C(=O)Nc2nnc(C3CC3)s2)sc1C
Second: Cn1nnnc1SCC(=O)Nc1cccc(S(=O)(=O)N2CCCCC2)c1
The inhibition of the first is lower: -10.9% for the first, 1.58% for the second.

Going from `C[C@H](CO)N1C[C@H](C)[C@@H](CN(C)C(=O)Nc2ccc3c(c2)OCO3)Oc2c(cccc2N(C)C)C1=O` to `Cc1ccc(NS(=O)(=O)c2ccc(C(C)C)cc2)cc1S(=O)(=O)N1CCOCC1`, the inhibition falls from -12.1% to -16.7%.

Going from `COc1ccc2sc(-c3ccc(S(C)(=O)=O)cc3)c(C#Cc3cncn3C)c2c1` to `Cc1cc(C)cc(NS(=O)(=O)c2ccc(F)cc2)c1`, the inhibition falls from 45.5% to -6.47%.

First: COc1ccc(C2(C)ON(c3ccccc3C(F)(F)F)C2=O)cc1 (stereo not given)
Second: COC(=O)Cc1ccc(Oc2ncc(C(F)(F)F)cc2Cl)cc1
The inhibition of the first is higher: 6.61% for the first, -10.7% for the second.

First: Cc1c(C(=O)N2CCCc3ccccc32)oc2ccccc12
Second: CN1C(=O)[C@H]2[C@@H](/C=C/c3ccccc3)N3C(=O)CN(Cc4ccc(-c5ccccc5)cc4)C(=O)[C@@]3(C)[C@H]2C1=O
The inhibition of the first is higher: -3.96% for the first, -4% for the second.

Work on `CN(CC(=O)NCCc1ccc(S(N)(=O)=O)cc1)CC(=O)Nc1ccc(F)c(F)c1F` yielded an inhibition of -16.9%.

For `CCCc1cc(=O)[nH]c(SCC(=O)c2c(N)n(CC(C)C)c(=O)n(C)c2=O)n1`, the inhibition was 83.8% (active).
With `COc1ccc2sc(-c3ccc(N(C)C)cc3)c(C#CCO)c2c1` the inhibition was 113% (active).
In the case of `COc1ccc(-c2sc3ccc(OC)cc3c2C#Cc2ccccn2)cc1`, the inhibition is reported as 111% (active).
In the case of `Cc1cccc2cc3c(N)c(C(=O)N4CCCc5ccccc54)sc3nc12`, the inhibition is reported as 85.3% (active).
In the case of `Oc1c(Cl)cc(Cl)c(Cl)c1Cc1c(O)c(Cl)cc(Cl)c1Cl`, the inhibition is reported as 99.3% (active).
For `Cc1cc(C)cc(NS(=O)(=O)c2ccc(Oc3ncc(C(F)(F)F)cc3Cl)cc2)c1`, the inhibition was 118% (active).

From PubChem BioAssay AID2717 (Broad Institute, 2010)
